Reference: PubChem BioAssay AID1458 (National Center for Advancing Translational Sciences (NCATS), 2008)
Among all 210,000 compounds or so, about 5,900 (2.8%) were called active. Where a call stands in place of a potency, no number is given. Not shown: some 5% with an inconclusive outcome. Calls follow the shape of the dose curve; as a rule, active = well fitted activation curve with a large enough effect; inconclusive = small, poorly fitted or top-dose-only effect; inactive = no such curve, though single readings can be large or run the other way. For the sample, actives were picked, then their nearest neighbours and some compounds at random.

assay: qHTS Assay for Enhancers of SMN2 Splice Variant Expression; conditions: HEK293 SMN2-luciferase splicing reporter, luminescence, 30-36 h; series mostly up to 46.1 µM; also: nearly all actives have a fitted effect of over 55% in size
How it was run: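 HEK293 cells carry an SMN2 […]–luciferase reporter in which exon 7 inclusion puts luciferase in frame. Cells were plated 10-12 h before compound addition, then incubated 30-36 h at 37C. ONE-Glo luminescence was read; sodium butyrate at 4.5 mM final served as control.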
Potency is read from the fitted curve at half-maximal effect.

SMILES | Potency | activity change, positive = activation
COc1ccc(C2=NC3(CCCCC3)N(CC(=O)Nc3ccc(C(C)C)cc3)C2=O)cc1 | inactive | –
CCOc1cccc(C(=O)Nc2cccnc2)c1 | inactive | –
CC(=O)N1CCc2cc(Br)cc(S(=O)(=O)CCC(=O)NCCc3ccc(Cl)cc3)c21 | inactive | –
Cc1ccc(C(=O)NCCNC(=O)c2ccccc2)cc1 | inactive | –
CCOc1cccc(NC(=O)CSc2ncc(-c3ccc(Cl)cc3)[nH]2)c1 | inactive | –
COc1ccccc1N1CCN(C(=O)c2cn(-c3ccccc3)nc2-c2cccnc2)CC1 | 22.4 µM (active) | –
CCOc1ccc2cc(C#N)c(SCC(=O)OC)nc2c1 | 11.2 µM (active) | –
COc1ccc(NC(=O)c2ccc(C#CC(C)(C)O)cc2)cc1 | inactive | –
CCOc1ccc(Nc2nc(Cl)nc(N3CCN(c4ccc(OC)cc4)CC3)n2)cc1 | inactive | –
Cc1cc(C)c(NC(=O)CCc2c(C)nc3c(c(C)nn3C(C)(C)C)c2C)c(C)c1 | inactive | –
CCOCCCNC(=O)c1c(NC(=O)Cc2coc3ccc(C)cc23)sc2c1CCC2 | inactive | –
COc1ccc(CNc2nc(-c3ccc(Cl)cc3)nn2C(=O)c2ccccc2)cc1 | inactive | –
O=C1CC(c2nnc(Cc3ccc(Cl)cc3)o2)CN1c1ccccc1 (stereo not drawn) | inactive | –
COCCNC(=O)C(c1ccc(C)o1)N(Cc1ccccc1)C(=O)Cn1nnc2ccccc21 (stereo not drawn) | inactive | –
Cc1ccc2nc(CC(=O)c3ccc4ccccc4c3)c(=O)[nH]c2c1 | – | -3.77% [at 9.22 µM] (inactive)
Cc1cc(Cl)ccc1OCc1nc(-c2ccncc2)no1 | 12.6 µM (active) | –
COc1ccc(-c2nc3c(c4c2C[C@H](c2ccccc2)OC4)CN(S(=O)(=O)c2c(C)noc2C)CC3)c(C)c1 | – | -6.74% [at 9.22 µM] (inactive)
CC(=O)Nc1ccc(-c2csc(NC(=O)Nc3ccccc3)n2)cc1 | inactive | –
O=C(CSc1nnc2ccccn12)c1ccccc1 | 12.6 µM (active) | –
Cc1nn(C)cc1CNC(=O)Nc1ccc(Cl)cc1 | 15.8 µM (active) | –
CCSc1nnc(-c2cc3c(s2)-c2ccccc2CC3)o1 | 15.8 µM (active) | –
c1ccc(CSc2nnc(-c3ccco3)c(-c3ccco3)n2)cc1 | inactive | –
c1csc(-c2nc(-c3ccncc3)no2)c1 | 15.8 µM (active) | –
Cc1cc(C)c(NC(=O)c2cc3sc(Cl)cc3n2C)c(C)c1 | inactive | –
Cc1cc(=O)oc(C)c1C(=O)N1CCCCC1 | inactive | –
Cc1ccc(-n2ncc3c(=O)n(Cc4cccc(C(F)(F)F)c4)cnc32)cc1C | inactive | –

SMILES | Potency | activity change, positive = activation
C=CCNc1cnn(-c2ccc(C)cc2)c(=O)c1Cl | 11.2 µM (active) | –
CCOC(=O)CSc1nnc(NC(=O)c2cccc(S(=O)(=O)N3CCCCC3)c2)s1 | inactive | –
COCCNc1ncnc2ccc(-c3ccccc3CN(C)C)cc12 | inactive | –
Cc1ccc(S(=O)(=O)NCC(=O)N(CC(=O)NC2CCCCC2)Cc2ccco2)cc1 | 20 µM (active) | –
CCN(CC)CCNC(=O)c1cc2c(=O)oc3ccc(C)cc3c2s1 | inactive | –
Clc1ccc(Nc2nc(-c3cccs3)cs2)nc1 | 14.1 µM (active) | –
COc1ccc(-n2c(=O)c3sc4ccccc4c3n(CC(=O)Nc3cccc(C)c3)c2=O)cc1 | inactive | –
Cc1ccccc1Nc1nc(N)nc(CN2CCN(c3ccccn3)CC2)n1 | inactive | –
CCCN(CCC)c1ccc(C(O)c2nnc(-c3ccccc3)o2)cc1 (stereo not drawn) | inactive | –
COc1ccccc1OCCNC(=O)c1cc([N+](=O)[O-])cc([N+](=O)[O-])c1 | inactive | –
CCOC(=O)N1CCC(NC(=O)c2ccc3nc(N4CCOCC4)sc3c2)CC1 | inactive | –
O=c1c2ccccc2nc(N/N=C/c2ccccc2)n1O | inactive | –
Cc1ccc(S(=O)(=O)Nc2nc(C)cc(N/N=C/c3ccc(O)cc3)n2)cc1 | inactive | –
CCC(C(=O)Nc1cccc(Cl)c1C)n1nc(-c2ccc(C)cc2)ccc1=O (stereo not drawn) | inactive | –
O=C(NCc1ccccn1)Nc1ccc(F)cc1 | inactive | –
Cc1cccc(NC(=O)Cn2c(=O)n(CCC(C)C)c(=O)c3cccnc32)c1 | inactive | –
CC(=O)c1sc(NC(=O)C2=NN(c3ccccc3)C(=O)CC2)nc1C | inactive | –
CCCCOC(=O)CSc1ncnc2sc3c(c12)CCC(C)C3 (stereo not drawn) | inactive | –
C#CC(C)(CC)NC(=O)Cn1nnc(-c2ccc(OCc3c(F)cccc3Cl)cc2)n1 (stereo not drawn) | inactive | –
COc1cccc2sc(NNC(=O)c3nc4ccccc4s3)nc12 | inactive | –
CCOc1ccc2nc(SC(CC)C(=O)Nc3cc(C)on3)sc2c1 (stereo not drawn) | inactive | –
O=C(/C=C/c1ccco1)Nc1ccc(Oc2ccccc2)cc1 | inactive | –
Cc1cccc(C(C)C)c1NC(=O)C(NS(=O)(=O)c1cccc2nsnc12)c1ccccc1 (stereo not drawn) | inactive | –
CCCS(=O)(=O)c1c(Nc2ccccc2C)sc(C(=O)c2ccccc2)c1N | inactive | –
COc1ccccc1-c1cc(C(=O)N2CCCCC2)no1 | 14.1 µM (active) | –
CCOc1ccc2nc(Nc3nc4ccc(NC(C)=O)cc4s3)sc2c1 | inactive | –

SMILES | Potency | activity change, positive = activation
COc1ccc(CCNc2nc3c(-c4cccc(F)c4)nnn3c3ccccc23)cc1OC | inactive | –
CCS(=O)(=O)c1ccc2oc(SCC(=O)N3c4ccccc4CC3C)nc2c1 (stereo not drawn) | inactive | –
CCOc1cc(/C=C(\C#N)C(=O)Nc2ccccc2C)ccc1OCc1cc(=O)n2nc(CC)sc2n1 | inactive | –
O=C(NCCC1=CCCCC1)c1ccc(Cl)c([N+](=O)[O-])c1 | inactive | –
Cc1cccc(NC(=O)CSc2nc3c(oc4ccccc43)c(=O)n2-c2ccc(F)cc2)c1 | inactive | –
c1ccc(-c2noc(-c3cccs3)n2)nc1 | 2.82 µM (active) | –
Cc1cc(N2CCCC2)n2nc(C)c(-c3ccccc3)c2n1 | 11.2 µM (active) | –
CCOC(=O)C1CCCN(CC(=O)Nc2cc(C)c3c(=O)oc4ccccc4c3n2)C1 (stereo not drawn) | inactive | –
Cc1ccc(-c2cc(C(F)(F)F)c(C#N)c(SCC(=O)Nc3ccccc3)n2)cc1 | inactive | –
Cc1csc(-c2coc3cc(O[C@@H]4O[C@H](CO)[C@@H](O)[C@@H](O)[C@H]4O)ccc3c2=O)n1 | 20 µM (active) | –
CCc1ccc(NC(=O)Cn2c(=O)n(CCC(=O)NCc3ccc4c(c3)OCO4)c(=O)c3ccccc32)cc1 | inactive | –
CCn1nnnc1SCC(=O)c1ccc(C)cc1C | 2.82 µM (active) | –
CCCc1nc2c(c(=O)c3ccccc3n2C)c(=O)n1C1CCCCCC1 | inactive | –
COc1ccc(N/N=C2/CCCCC2=O)cc1 | inactive | –
CCOc1ccc(CCNC(=O)c2cc3c(=O)n(C)c4ccccc4c3n2C)cc1 | inactive | –
Nc1nonc1-c1noc(-c2ccc(Br)o2)n1 | inactive | –
Cc1csc(NC(=O)Nc2ccccc2[N+](=O)[O-])n1 | 5.62 µM (active) | –
CCOc1ccc(CCNC(=O)Cn2nc(CC)n3c(cc4sc(CC)cc43)c2=O)cc1OCC | inactive | –
Cc1ccc(-c2nc3ccccn3c2Nc2c(C)cccc2C)o1 | inactive | –
Cc1ccc(C)c(Cn2c(C(=O)O)c(CNCc3cccs3)c3ccccc32)c1 | inactive | –
Cc1ccc(S(=O)(=O)N(C)CC(=O)NC2CCCC2)cc1 | inactive | –
CS(=O)(=O)N(C(=O)NC(=O)NC1CCS(=O)(=O)C1)C1CCCCC1 (stereo not drawn) | inactive | –
Cc1nc(NC(=O)C2CCCCC2)sc1C | 20 µM (active) | –
CC1CCCCN1Cc1c(O)ccc2c(=O)c(-c3cccc(Cl)c3)c(C(F)(F)F)oc12 (stereo not drawn) | inactive | –
CC(C)c1ccc(NC(=O)CN(C)S(=O)(=O)c2ccc3c(c2)c(=O)n(C)c(=O)n3C)cc1 | inactive | –
Cc1[nH]c2ccccc2c1SCC(=O)Nc1nccs1 | 25.1 µM (active) | –

SMILES | Potency | activity change, positive = activation
O=C(Nc1cc(-c2nc3ccccc3o2)ccc1Cl)c1cc([N+](=O)[O-])ccc1N1CCOCC1 | inactive | –
COC(=O)c1ccc(CSc2ccc3nnc(-c4ccccc4)n3n2)o1 | inactive | –
Cc1cccc(NC(=O)c2ccccc2NC(=O)C(C)(C)C)n1 | inactive | –
CCCNC(=O)CCn1nc(-c2ccccc2)c2ccccc2c1=O | inactive | –
CCC(=O)N1CCc2cc(S(=O)(=O)NC(Cc3ccccc3)C(=O)NCc3ccc(C)cc3)ccc21 (stereo not drawn) | inactive | –
COc1ccc(NC(=O)c2ccc3oc(=O)c(S(=O)(=O)c4ccc(F)cc4)cc3c2)c(OC)c1 | inactive | –
CCOC(=O)c1c(C)[nH]c2c1-c1ccccc1C(=O)C2=O | inactive | –
COc1ccc(-c2noc(CCC(=O)N(C)c3ccccc3C)n2)cc1 | inactive | –
Cc1cc(-c2csc(N)n2)c(C)n1Cc1ccccc1 | inactive | –
S=C(NCc1ccco1)Nc1ccc2c(c1)OCCO2 | 15.8 µM (active) | –
COc1ccc(NC(=O)CSC2=Nc3ccccc3C3=NC(CC(=O)NCc4ccccc4OC)C(=O)N23)cc1Cl (stereo not drawn) | inactive | –
O=C(Nc1cccc(C(=O)N2CCCC2)c1)c1ccccc1 | inactive | –
Cc1ccc(C)n1-c1nnc(N2CCC(C(=O)NCc3ccc(F)cc3)CC2)s1 | inactive | –
OC(c1nnc(-c2ccccc2)o1)c1cccs1 (stereo not drawn) | inactive | –
COc1ccc(NC(=O)C(=O)NCc2ccco2)cc1 | inactive | –
COc1cccc(NC(=O)N2CCN(C(=O)c3nsc4ccccc34)CC2)c1 | inactive | –
COC(=O)c1sc2ncccc2c1-n1c(C)ccc1C | inactive | –
O=C(c1cnn2ccccc12)N1CCc2ccccc21 | 11.2 µM (active) | –
Cc1cccc(N(CC(=O)N=Nc2c(O)[nH]c3ccccc23)S(C)(=O)=O)c1C | inactive | –
CCCCN1C(=O)c2[nH]nc(-c3ccccc3O)c2C1c1cccc(OCc2ccccc2)c1 (stereo not drawn) | inactive | –
O=C(c1ccc(F)cc1)N1CCCC(c2nc(-c3cccs3)no2)C1 (stereo not drawn) | inactive | –
C/C(=N\NS(=O)(=O)c1ccc(Br)cc1)c1cccs1 | inactive | –
CCN(CC)S(=O)(=O)c1ccc(C(=O)N=c2sc3cccc(OC)c3n2C)cc1 | inactive | –
CCCN(CCC)C(=O)C(Cc1ccccc1)NS(=O)(=O)c1ccc2c(c1)c(=O)n(C)c(=O)n2C (stereo not drawn) | inactive | –
O=C(Cn1c(=O)n(-c2ccc(F)cc2)c(=O)c2sccc21)Nc1cccc(C(F)(F)F)c1 | inactive | –
